The nature of assay [1]: Nuclear factor erythroid 2-related factor 2/antioxidant responsive element (Nrf2/ARE) small molecule agonists: qHTS cell viability counter screen in human keratinocytes (AID 1919968; active = well fitted curve in the direction sought with a large enough effect in the repeat runs; an effect the other way counts as inactive or inconclusive; also: nearly all actives have a fitted effect of over 55% in size; also: potency is read from the fitted curve at half-maximal effect). In short, it runs like this:
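Measured as CellTiter-Fluor fluorescence, this readout tracks cytotoxicity in the same wells as the ARE-luciferase screen. HaCaT reporter cells (1,500/well) received compounds after a 5 h pre-incubation and were exposed for 23 h.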
(In qHTS, concentration-response curves come from the screen itself.)

Assay [2] has as its target Gonadotropin-releasing hormone receptor (Homo sapiens) (UniProt P30968). The assay can be described thus: Human gonadotropin-releasing hormone receptor (GnRHR) small molecule agonists, calcium flux assay in GnRHR-HEK293 cells (AID 1920063). Also: nearly all actives have a fitted effect of over 35% in size. A digest of the protocol: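 Fluorescence kinetics (480 nm excitation, 540 nm emission; 3 min, 1 s steps) report calcium mobilisation in human GnRHR-HEK293 cells in agonist mode. Dye incubation: 1 h, 37 C.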
In general terms: A change in cytosolic calcium serves as a functional read-out for many receptors and channels.

Assay [3] has as its target KiSS-1 receptor (Homo sapiens) (UniProt Q969F8). The assay can be described thus: Human kisspeptin (KISS1R) small molecule agonists, calcium flux assay in KISS1R-HEK293 cells (AID 1920064; active = well fitted curve in the direction sought with a large enough effect in the repeat runs; an effect the other way counts as inactive or inconclusive). In short, it runs like this:
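Measures KISS1R agonism through calcium-sensitive dye fluorescence in stably transfected HEK293 cells, read for 3 min after pin-tool compound delivery; 15-point titrations in triplicate.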

A short description of assay [4]: G protein-coupled receptor (GPCR) small molecule agonists, calcium flux assay: HEK293 wild type cell line counter screen (AID 1920065). A digest of the protocol: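 Readout: fluorescence at 480 nm excitation/540 nm emission, sampled at 1 s intervals for 3 min. Cells had been cultured 18 h, then dye-loaded 1 h at 37 C before compound or ATP addition.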
Assay [5] in a line: p53 small molecule agonists, cell-based qHTS assay with human liver microsomes (AID 1963577).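 Also: p53 response element beta-lactamase reporter cells with liver microsomes plus NADPH.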 A digest of the protocol:
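Metabolically competent format: test substances, human liver microsomes and NADPH (both 0.5 mg/mL final) incubated with p53RE-bla cells 16 h at 37 C. Beta-lactamase reporter signal then quantified by fluorescence.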

Assay [6] can be described thus: p53 small molecule agonists, cell-based qHTS assay with rat liver microsomes (AID 1963578). In short, it runs like this:
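Each plate received p53RE-bla cells, then compound, then rat liver microsomes and NADPH (both 0.5 mg/mL final). Plates were held 16 h at 37 C, and beta-lactamase activity was detected with LiveBLAzer over 2 h.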

Assay [7] in a line: p53 small molecule agonists, cell-based qHTS assay with human liver microsomes: qHTS cell viability counter screen (AID 1963579). Also: nearly all actives have a fitted effect of over 45% in size. In short, it runs like this: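 Tox21 library compounds, delivered from DMSO stocks, were tested on p53RE-bla cells together with 0.5 mg/mL human liver microsomes and 0.5 mg/mL NADPH (final) over 16 h at 37 C; CellTiter-Glo luminescence served as the cytotoxicity measure.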

Assay [8] is described as follows: p53 small molecule agonists, cell-based qHTS assay with rat liver microsomes: qHTS cell viability counter screen (AID 1963580). Also: nearly all actives have a fitted effect of over 45% in size. In short, it runs like this: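 p53RE-bla HCT-116 cells (4,000/well) rested 5 h at 37 C, then given Tox21 compounds in DMSO with rat liver microsomes (0.5 mg/mL final) plus NADPH (0.5 mg/mL final) for 16 h at 37 C. Viability read by CellTiter-Glo luminescence after 30 min at room temperature.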

Assay [9] can be described thus: p53 small molecule agonists, cell-based qHTS assay: qHTS cell viability counter screen (AID 1963581). Also: nearly all actives have a fitted effect of over 45% in size. A digest of the protocol: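 In the same plates used for the p53 bla reporter, HCT-116 cells given compounds for 16 h at 37 C received CellTiter-Glo; luminescence was recorded 30 min later at room temperature.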
A short description of assay [10]: p53 small molecule agonists, cell-based qHTS assay (AID 1963582; active = well fitted activation curve with a large enough effect in the signal ratio in the repeat runs, not every such curve was filed as active; the % refers to the signal ratio). In short, it runs like this:
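Compounds are pin-transferred in DMSO onto p53RE-bla cells and incubated 16 h at 37 C. The B/G FRET beta-lactamase substrate is then applied for 2 h at RT and fluorescence recorded.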

Assay [11] concerns the target 5-hydroxytryptamine receptor 2A (Homo sapiens) (UniProt P28223). The assay can be described thus: 5-hydroxytryptamine receptor 2A (HTR2A) small molecule antagonists, cell-based qHTS assay (AID 1963586). Also: nearly all actives have a fitted effect of over 45% in size. Also: potency is read from the fitted curve at half-maximal effect. A digest of the protocol:
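Antagonist-mode intracellular calcium assay: DOI (4 nM) added after 5 min compound pre-incubation at room temperature to dye-loaded HTR2A-CHO cells. Fluorescence followed for 3 min, sampled every second.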

Assay [12] shares this target. The assay can be described thus: 5-hydroxytryptamine receptor 2A (HTR2A) small molecule agonists, cell-based qHTS assay (AID 1963587). Also: nearly all actives have a fitted effect of over 30% in size. In short, it runs like this: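 HTR2A-CHO cells, plated 18 h at 37 C/5% CO2, dye-loaded 1 h at 37 C; compounds in DMSO added by pin tool (agonist mode). Intracellular calcium flux read as kinetic fluorescence on FDSS over 2 min at 1 s intervals.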

Assay [13] concerns the target Muscarinic acetylcholine receptor M1 (Homo sapiens) (UniProt P11229). The assay can be described thus: Cholinergic receptor muscarinic 1 (CHRM1) small molecule agonists, cell-based qHTS assay (AID 1963589). Also: nearly all actives have a fitted effect of over 35% in size. A digest of the protocol:
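Each compound was tested at 15 concentrations across three independent runs on dye-loaded CHO cells stably expressing human CHRM1, reading intracellular calcium fluorescence kinetically at 1 sec intervals.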

Assay [14] in a line: cAMP Responsive Elements (CRE) small molecule agonists, cell-based qHTS assay (AID 1963590). In short, it runs like this: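 Cell line: CRE-bla HEK 293T; medium DMEM/10% dialyzed FBS/0.1 mM NEAA/1 mM pyruvate/25 mM HEPES; 3 h compound exposure; beta-lactamase FRET readout after 2 h substrate loading at RT.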
Assay [15] can be described thus: cAMP Responsive Elements (CRE) small molecule antagonists, cell-based qHTS assay (AID 1963591; active = well fitted inhibition curve with a large enough effect in the signal ratio in the repeat runs, not every such curve was filed as active; the % refers to the signal ratio). In short, it runs like this: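 Inhibition of NKH477-driven (0.25 uM final) CRE-beta-lactamase signal in HEK293T cells, 3 h compound exposure at 37 °C, detected by FRET substrate fluorescence.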
Assay [16] concerns the target Beta-2 adrenergic receptor (Homo sapiens) (UniProt P07550). The assay can be described thus: Adrenergic beta2 receptor (ADRB2) small molecule antagonists, cell-based qHTS assay (AID 1963592). Also: series mostly up to about 92 µM; nearly all actives have a fitted effect of over 50% in size. A digest of the protocol: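 Cells (CHO, stable ADRB2 overexpression) incubated 18-20hr at 37C; compounds added from DMSO; agonist mix (1nM isoproterenol, 100uM IBMX, 25uM Ro-20-1724) added; 0.5hr RT; d2-cAMP and anti-cAMP-cryptate added; 1hr RT; 665/615 nm read.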

Assay [17] has the same target. The assay can be described thus: Adrenergic beta2 receptor (ADRB2) small molecule agonists, cell-based qHTS assay (AID 1963593).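 Also: CHO cells stably overexpressing human ADRB2.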 A digest of the protocol:
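CHO cells stably over-expressing ADRB2 were plated overnight at 37C, then dosed with compounds plus a stimulation mix containing 100uM IBMX and 25uM Ro-20-1724 for 0.5hr at room temperature. cAMP was measured by HTRF competition, 1hr.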

For assay [18], the target named is Muscarinic acetylcholine receptor M1 (Homo sapiens) (UniProt P11229). The assay can be described thus: Cholinergic receptor muscarinic 1 (CHRM1) small molecule antagonists, cell-based qHTS assay (AID 1963588). Also: nearly all actives have a fitted effect of over 40% in size. A digest of the protocol: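 CHRM1-CHO calcium-flux assay, antagonist mode. Cells were seeded 18 h, dye-loaded 1 h at 37 C and given compound for 5 min at RT, then acetylcholine was added at 50nM. FDSS fluorescence was read 3 min; 15 concentrations, three runs.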

In assay [19] the target is D(2) dopamine receptor (Homo sapiens) (UniProt P14416). The assay can be described thus: Dopamine D2 receptor (DRD2) small molecule agonists, cell-based qHTS assay (AID 1963594). Also: nearly all actives have a fitted effect of over 35% in size. A digest of the protocol:
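HEK293 cells stably expressing DRD2 were cultured 24 h at 37 C, then given Ro20-1724 (0.1 mM final) and compounds for 10 min at room temperature. NKH477 (200nM) was then added for 30 min. cAMP was read by HTRF.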

The target is the same in assay [20]. The assay can be described thus: Dopamine D2 receptor (DRD2) small molecule antagonists, cell-based qHTS assay (AID 1963595; active = well fitted inhibition curve with a large enough effect in the signal ratio in the repeat runs, with a control signal flat; the % refers to the signal ratio). In short, it runs like this: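 Human DRD2 antagonist qHTS measuring cAMP by HTRF. The cells are exposed to compound for 10 min, then to NKH477 (200 nM) and quinpirole (12 nM) for 30 min at RT, with Ro20-1724 (0.1 mM) present throughout.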

Records with an inconclusive call do not appear. The source made the active and inactive calls. Unless noted, calls follow the shape of the full dose curve.

Chain of KiSS-1 receptor (Homo sapiens) (Q969F8 whole entry, looked up): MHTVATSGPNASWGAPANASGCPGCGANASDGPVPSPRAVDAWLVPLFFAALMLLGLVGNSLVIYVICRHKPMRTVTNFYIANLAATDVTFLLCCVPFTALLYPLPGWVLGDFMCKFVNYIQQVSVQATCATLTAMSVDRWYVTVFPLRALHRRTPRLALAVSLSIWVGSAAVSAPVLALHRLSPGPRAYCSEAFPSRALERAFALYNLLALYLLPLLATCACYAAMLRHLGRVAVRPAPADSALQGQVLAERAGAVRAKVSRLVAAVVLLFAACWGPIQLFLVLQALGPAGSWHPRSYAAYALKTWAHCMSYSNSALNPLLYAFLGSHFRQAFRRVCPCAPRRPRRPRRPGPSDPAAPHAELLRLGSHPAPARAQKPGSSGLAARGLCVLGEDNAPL
Chain of Beta-2 adrenergic receptor (Homo sapiens) (P07550 whole entry, looked up): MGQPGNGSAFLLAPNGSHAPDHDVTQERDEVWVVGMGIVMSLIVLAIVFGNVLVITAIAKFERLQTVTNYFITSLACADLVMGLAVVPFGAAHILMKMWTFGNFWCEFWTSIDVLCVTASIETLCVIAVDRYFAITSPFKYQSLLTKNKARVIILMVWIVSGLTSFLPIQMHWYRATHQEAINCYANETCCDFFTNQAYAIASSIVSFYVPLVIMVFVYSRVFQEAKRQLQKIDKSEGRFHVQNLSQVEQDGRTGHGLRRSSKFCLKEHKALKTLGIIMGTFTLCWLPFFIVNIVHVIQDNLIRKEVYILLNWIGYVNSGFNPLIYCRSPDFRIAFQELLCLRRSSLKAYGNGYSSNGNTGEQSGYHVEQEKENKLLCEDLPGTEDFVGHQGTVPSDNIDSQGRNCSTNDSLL
Chain of Gonadotropin-releasing hormone receptor (Homo sapiens) (P30968 whole entry, looked up): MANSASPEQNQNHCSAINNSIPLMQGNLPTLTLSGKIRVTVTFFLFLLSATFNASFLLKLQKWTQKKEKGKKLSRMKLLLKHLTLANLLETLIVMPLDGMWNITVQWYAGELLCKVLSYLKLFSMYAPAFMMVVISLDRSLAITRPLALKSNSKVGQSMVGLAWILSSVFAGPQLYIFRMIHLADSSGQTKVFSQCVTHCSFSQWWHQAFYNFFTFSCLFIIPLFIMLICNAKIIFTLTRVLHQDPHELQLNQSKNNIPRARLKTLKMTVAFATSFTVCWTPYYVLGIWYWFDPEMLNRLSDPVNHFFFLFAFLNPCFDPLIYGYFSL
Chain of 5-hydroxytryptamine receptor 2A (Homo sapiens) (P28223 whole entry, looked up): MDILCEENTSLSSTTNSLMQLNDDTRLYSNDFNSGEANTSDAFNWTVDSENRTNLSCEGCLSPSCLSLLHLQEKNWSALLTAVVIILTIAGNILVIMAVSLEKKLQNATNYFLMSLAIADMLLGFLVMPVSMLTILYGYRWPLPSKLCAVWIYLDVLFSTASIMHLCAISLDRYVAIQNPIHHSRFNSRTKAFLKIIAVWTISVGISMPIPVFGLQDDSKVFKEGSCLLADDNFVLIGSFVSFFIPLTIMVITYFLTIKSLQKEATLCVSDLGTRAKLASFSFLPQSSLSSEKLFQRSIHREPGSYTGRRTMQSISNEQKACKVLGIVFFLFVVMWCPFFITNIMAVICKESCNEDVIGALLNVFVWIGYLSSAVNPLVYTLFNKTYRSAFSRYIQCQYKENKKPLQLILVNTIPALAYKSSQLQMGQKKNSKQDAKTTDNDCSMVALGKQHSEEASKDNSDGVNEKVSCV
Chain of D(2) dopamine receptor (Homo sapiens) (P14416 whole entry, looked up): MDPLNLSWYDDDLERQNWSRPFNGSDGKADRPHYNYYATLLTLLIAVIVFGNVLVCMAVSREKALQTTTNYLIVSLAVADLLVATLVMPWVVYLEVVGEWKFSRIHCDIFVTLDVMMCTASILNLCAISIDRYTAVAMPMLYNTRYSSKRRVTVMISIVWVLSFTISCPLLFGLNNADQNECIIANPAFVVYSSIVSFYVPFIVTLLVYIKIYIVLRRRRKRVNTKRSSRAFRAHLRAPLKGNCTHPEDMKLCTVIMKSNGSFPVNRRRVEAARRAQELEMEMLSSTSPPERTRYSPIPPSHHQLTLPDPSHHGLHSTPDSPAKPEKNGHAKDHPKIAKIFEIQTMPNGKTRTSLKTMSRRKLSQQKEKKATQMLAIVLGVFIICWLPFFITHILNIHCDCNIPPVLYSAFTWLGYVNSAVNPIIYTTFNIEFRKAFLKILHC
Chain of Muscarinic acetylcholine receptor M1 (Homo sapiens) (P11229 whole entry, looked up): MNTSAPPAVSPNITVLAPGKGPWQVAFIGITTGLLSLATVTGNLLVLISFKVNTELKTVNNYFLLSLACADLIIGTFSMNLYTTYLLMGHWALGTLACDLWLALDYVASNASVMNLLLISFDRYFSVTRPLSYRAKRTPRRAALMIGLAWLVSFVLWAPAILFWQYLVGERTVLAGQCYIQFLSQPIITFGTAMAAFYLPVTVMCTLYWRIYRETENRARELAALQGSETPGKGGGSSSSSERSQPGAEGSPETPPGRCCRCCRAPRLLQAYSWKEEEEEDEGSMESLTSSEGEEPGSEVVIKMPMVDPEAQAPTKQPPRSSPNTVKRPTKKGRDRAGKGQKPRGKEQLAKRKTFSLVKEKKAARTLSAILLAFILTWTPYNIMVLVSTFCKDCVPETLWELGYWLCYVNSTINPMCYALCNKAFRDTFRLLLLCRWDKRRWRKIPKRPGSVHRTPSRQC

On to `C#CCN(C)CCCOc1ccc(Cl)cc1Cl`, for which the Potency result in [1], in assay [2], in [3], in assay [4], in assay [5] and in assay [6] was “inactive” each time. The Potency result in assay [7], in [8], in assay [9], in [10], in assay [12] and in assay [13] was “inactive” each time. The Potency entry in assay [14], in assay [15], in [16] and in [17] was “inactive” throughout. In assay [11], the Potency is 16.3 µM (active).
Regarding `C=C(C)C(=O)OCCOCCOCCOCCOC(=O)C(=C)C`, the Potency entry in assay [1], in assay [2], in assay [3], in assay [4], in [5] and in assay [6] was “inactive” in each case. Also, the Potency result in [7], in assay [8], in [9], in assay [10], in assay [11] and in assay [12] was “inactive” throughout. The Potency result in assay [18], in assay [16], in assay [17], in assay [19] and in assay [20] was “inactive” each time.
As for `Cc1cccc(Nc2ccccc2)c1`, the Potency result in assay [1], in [2], in [3], in assay [4], in assay [5] and in assay [6] was “inactive” in each case. The Potency result in assay [7], in [8], in assay [9], in assay [10], in assay [11] and in [12] was “inactive” in each case. For the same compound, the Potency result in assay [18], in assay [13], in assay [17] and in assay [19] was “inactive” in each case.
Consider `CC(C)C(O)(c1ccc(OC(F)(F)F)cc1)c1cncnc1` (stereo not given), for which the Potency result in assay [1], in assay [2], in assay [3], in [4], in assay [5] and in assay [6] was “inactive” each time. Moreover, the Potency result in [7], in assay [8], in assay [9], in assay [10], in assay [12] and in assay [18] was “inactive” each time. In addition, the Potency result in assay [13], in assay [14], in assay [15], in assay [16], in [17] and in assay [19] was “inactive” each time.
For `C=CC(C)=CCC=C(C)C`, the Potency entry in assay [1], in assay [2], in assay [3], in assay [4], in assay [5] and in assay [6] was “inactive” each time. Further, the Potency result in assay [7], in assay [8], in assay [9], in [10], in [11] and in [12] was “inactive” in each case. Further, the Potency entry in assay [18], in assay [13], in assay [14], in assay [16], in assay [17] and in assay [19] was “inactive” in each case. In addition, the Potency entry in assay [20] was “inactive”.
With `O=Cc1ccc(O)c(O)c1O`, the Potency result in [1], in [2], in assay [3], in assay [4], in assay [5] and in assay [6] was “inactive” each time. The Potency result in assay [7], in [8], in assay [9], in [10], in assay [11] and in [12] was “inactive” in each case. Besides, the Potency entry in assay [18], in assay [13], in assay [15], in assay [16], in assay [19] and in [20] was “inactive” each time.
Turning to `[O-][N+](=Nc1ccccc1)c1ccccc1`, the Potency result in assay [1], in [2], in [3], in assay [4], in assay [5] and in [6] was “inactive” each time. The Potency entry in assay [7], in [8], in assay [9], in [10], in [12] and in [18] was “inactive” throughout. Also, the Potency entry in [13], in assay [14], in assay [15], in assay [16], in assay [17] and in assay [20] was “inactive” in each case.
For the compound `N/C(=N\N=C\c1ccc(Cl)cc1)N/N=C/c1ccc(Cl)cc1`, the Potency in [1] was 26.6 µM (active). Besides, the Potency result in assay [2], in assay [3], in assay [4], in [5], in [6] and in assay [7] was “inactive” in each case. The Potency entry in [8], in assay [9], in assay [10], in [11], in assay [12] and in assay [18] was “inactive” throughout. Moreover, the Potency entry in assay [13], in [16], in [17] and in assay [19] was “inactive” each time.

The values above are taken from PubChem BioAssay (Tox21).
